# From PubChem BioAssay
# Several values for one entry are separate records, joined by “and”; a condition that tells them apart may be missing. Equal entries are not always repeated. Activity calls are given as the source filed them. Unless noted, no stated cut-off is given here; in the data, active means inhibition above about 80%; inactive means the rest.
# Tests used:
# [1] = liver-stage malaria parasite growth inhibition, primary screen, cell-based, HepG2, luciferase luminescence, HepG2 viability (AID 624349; in the data active means parasite load remaining mostly below about 12%, no sharp cut-off; inactive means mostly above about 10%;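 further: 100% = mean of DMSO negative control wells on the same plate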); details: P. berghei liver stage in HepG2, luciferase luminescence, concentration not given here; parasite load remaining: stronger effect = lower value; viability: measured here: HepG2 viability without parasites
# [2] = phospholipid biosynthesis inhibitors in animal cells, primary screen, cell-based, LOPAC library, screen 4 (AID 1347384; call rule not given here); details: phospholipid biosynthesis inhibition screen, at 10 µM
# [3] = LFS_MB_1R medulloblastoma cell growth inhibition, synergistic combos for chromothripsis tumors, cisplatin or BGB combos (AID 1671452); details: LFS_MB_1R medulloblastoma cells, stronger effect = higher value;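 further: cells exposed for 96 hours before readout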
# [4] = CRL2098 osteosarcoma cell growth inhibition, synergistic combos for chromothripsis tumors, BGB or cisplatin IC20 combos (AID 1671454); details: CRL2098 osteosarcoma cells, drug combinations, stronger effect = higher value;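 further: cells exposed for 96 h before readout; 0% = vehicle DMSO and 100% = killing by high DMSO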
# [5] = HD-MB03 medulloblastoma cell growth inhibition, synergistic combos for chromothripsis tumors, BGB or cisplatin IC20 combos (AID 1671455; in the data active means inhibition above about 83%;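 further: 0% = vehicle DMSO and 100% = high DMSO as cytotoxic control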); details: HD-MB03 medulloblastoma cells, stronger effect = higher value
# [6] = UWB1.289 ovarian carcinoma cell growth inhibition, synergistic combos for chromothripsis tumors, BGB or cisplatin combos (AID 1671456); details: UWB1.289 ovarian carcinoma cells, stronger effect = higher value;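 further: cells exposed to compound for four days; 0% = vehicle DMSO and 100% = killing by high DMSO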
# [7] = LFS_MB_2R medulloblastoma cell growth inhibition, synergistic combos for chromothripsis tumors, cisplatin combos (AID 1671457); details: LFS_MB_2R medulloblastoma cells, stronger effect = higher value;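 further: cells exposed to compound for four days before readout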
# [8] = UWB1.289_BRCA1 ovarian cancer growth, cell-based, BGB or cisplatin combinations (AID 1671459); details: UWB1.289 BRCA1 ovarian carcinoma, drug combinations, stronger effect = higher value
# [9] = human astrocyte viability loss, single and combined drugs, cytotoxicity control for chromothriptic childhood tumor combination screen, cell-based, BGB or cisplatin IC20 combos (AID 1671460); details: Human astrocytes, drug combinations, stronger effect = higher value;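 further: cells exposed to compounds for 96 hours before viability readout; 0% = vehicle and 100% = killing control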
# [10] = viability rescue of complex I mutant cybrids, primary screen, cell-based, galactose medium, ATP luminescence (AID 1645843;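 active means z-score of at least 1.8 in each of two replicates, scored against plate mean and spread of sample wells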;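 further: positive z means more ATP and so rescue of galactose-driven cybrid death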); details: complex I mutant cybrid cells, 72 h, stronger effect = higher value
# [11] = biological target: NAD(+) hydrolase SARM1 (Homo sapiens) (UniProt Q6SZW1); assay: SARM1 TIR NADase inhibitors, cell lysate, NAD-Glo luminescence (AID 1508614;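 active means compound whose remaining NAD level is above about 45 nM, limit read from the data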); details: SAM-TIR HEK293T lysate NADase, at 1 µM, stronger effect = higher value
# Sequence of NAD(+) hydrolase SARM1 (Homo sapiens) (Q6SZW1 whole entry, looked up): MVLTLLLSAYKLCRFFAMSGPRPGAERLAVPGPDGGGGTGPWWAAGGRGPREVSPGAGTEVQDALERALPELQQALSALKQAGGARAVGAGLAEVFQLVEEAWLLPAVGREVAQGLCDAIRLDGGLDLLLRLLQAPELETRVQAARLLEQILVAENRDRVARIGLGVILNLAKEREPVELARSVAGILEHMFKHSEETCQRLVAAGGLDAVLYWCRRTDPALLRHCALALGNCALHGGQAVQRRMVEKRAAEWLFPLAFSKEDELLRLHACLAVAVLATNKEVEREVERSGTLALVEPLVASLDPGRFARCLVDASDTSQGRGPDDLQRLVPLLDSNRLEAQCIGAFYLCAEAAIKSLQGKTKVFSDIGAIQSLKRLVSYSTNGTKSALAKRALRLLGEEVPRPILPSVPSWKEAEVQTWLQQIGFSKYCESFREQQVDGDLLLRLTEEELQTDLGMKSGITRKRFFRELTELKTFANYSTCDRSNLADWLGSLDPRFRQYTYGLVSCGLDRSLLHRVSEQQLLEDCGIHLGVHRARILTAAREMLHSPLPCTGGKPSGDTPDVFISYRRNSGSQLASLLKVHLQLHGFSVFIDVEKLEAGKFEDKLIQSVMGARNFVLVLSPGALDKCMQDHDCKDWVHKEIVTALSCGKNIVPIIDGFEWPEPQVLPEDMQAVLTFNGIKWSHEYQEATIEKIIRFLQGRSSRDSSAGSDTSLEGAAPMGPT
# [12] = kinase inhibitors against Plasmodium liver-stage infection, cell-based, known kinase inhibitor set, luminescence, hepatoma host viability (AID 624392; call rule not given here;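 further: infected cells incubated roughly two days before readout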); details: Plasmodium liver stage in hepatoma cells, luciferase luminescence, concentration not given here; liver cell % of control: measured here: host liver cell viability; parasite % of control: stronger effect = lower value
# [13] = tested on: Hepatitis C virus NS3 helicase; assay: HCV NS3 helicase inhibitors, primary screen, biochemical, fluorescence polarization, LOPAC1280 library (AID 687035; in the data active means inhibition above about 37%); details: Purified HCV NS3 helicase, Cy5-dT15 ssDNA binding fluorescence polarization; stronger effect = higher value; concentration not given here
# [14] = Cy5 fluorescence quenching or enhancement artefacts, artefact control for HCV NS3 helicase inhibitor project, biochemical, LOPAC1280 (AID 687037; call rule not given here); details: Cy5-DNA-NS3h complex fluorescence interference counterscreen
# [15] = measured here: combination with BGB IC40, at 0.05 µM
# [16] = measured here: combination with cisplatin, at 0.5 µM
# [17] = measured here: combination with cisplatin, at 5 µM
# [18] = measured here: combination with BGB at IC20, at 0.5 µM
# [19] = measured here: combination with cisplatin at IC20, at 0.5 µM
# [20] = measured here: combo with BGB at IC20, at 0.5 µM
# [21] = measured here: combo with cisplatin at IC20, at 0.5 µM
# [22] = measured here: inhibition with BGB combination, at 0.05 µM
# [23] = measured here: inhibition with cisplatin combination, at 0.05 µM
# [24] = BGB combination, concentration series, at 5 µM
# [25] = cisplatin combination, concentration series, at 5 µM
# [26] = measured here: combo with BGB IC20, at 0.5 µM
# [27] = measured here: combo with cisplatin IC20, at 0.5 µM
structure (smiles),measurement,setting,value
O=C1NCCc2[nH]c(-c3ccncc3)cc21,parasite load remaining,[1],110% (inactive)
same,viability,[1],61.5%
same,outcome,[2],inactive
C[C@]1(c2nc3c(C(N)=O)cccc3[nH]2)CCCN1,inhibition,[3]; at 0.5 µM,-23.5% (inactive) and -13.6% (inactive)
same,inhibition,[3]; [15],-41.9% and -23.5%
same,inhibition,[3]; [16],-45.7% and 4.68%
same,inhibition,[3]; [17],-38.3% and -18.5%
same,inhibition,[4]; at 0.5 µM,-49.8% (inactive) and -59.1% (inactive)
same,inhibition,[4]; [18],-12.1% and -70.3%
same,inhibition,[4]; [19],-110% and -65.8%
same,inhibition,[5]; at 0.5 µM,-8.8% (inactive) and -9.57% (inactive)
same,inhibition,[5]; [20],-16.2% and -2.73%
same,inhibition,[5]; [21],-3.64% and -17.6%
same,inhibition,[6]; at 0.5 µM,-9.31% (inactive) and 2.13% (inactive)
same,inhibition,[6]; [22],-8.28% and -17%
same,inhibition,[6]; [23],-23.7% and -11.7%
same,inhibition,[7]; at 0.5 µM,-25% (inactive) and -15.4% (inactive)
same,inhibition,[7]; [16],-36.7% and -21.6%
same,inhibition,[7]; [17],-29.1% and -120%
same,inhibition,[8]; [24],10.2% and -0.186%
same,inhibition,[8]; at 0.5 µM,-7.22% (inactive) and -0.79% (inactive)
same,inhibition,[8]; [25],-4.84% and 4.22%
same,inhibition,[9]; at 0.5 µM,9.85% (inactive) and -2.9% (inactive)
same,inhibition,[9]; [26],-1.53% and -5.78%
same,inhibition,[9]; [27],9.8% and -13.1%
CCCCCCCCCCCC(CC1OC(=O)C1CCCCCC)OC(=O)C(CC(C)C)NC=O (stereo unspecified),z-score,[10],-1.84 (inactive)
C[C@H]1[C@H](OC(=O)CCC(=O)O)O[C@@H]2O[C@@]3(C)CC[C@H]4[C@H](C)CC[C@@H]1[C@@]24OO3,remaining NAD,[11],10 nM (inactive)
Cc1ccc2nc(NCCN)c3ncc(C)n3c2c1,inhibition,[3]; at 0.5 µM,1.37% (inactive)
same,inhibition,[3]; [15],-13.1%
same,inhibition,[3]; [16],-5.04%
same,inhibition,[3]; [17],83.6%
same,inhibition,[4]; at 0.5 µM,-21.4% (inactive)
same,inhibition,[4]; [18],13.8%
same,inhibition,[4]; [19],-60.3%
same,inhibition,[5]; at 0.5 µM,-5.33% (inactive)
same,inhibition,[5]; [20],-7.44%
same,inhibition,[5]; [21],-1.09%
same,inhibition,[6]; at 0.5 µM,-4.12% (inactive)
same,inhibition,[6]; [22],-17.4%
same,inhibition,[6]; [23],-11.7%
same,inhibition,[7]; at 0.5 µM,-14.5% (inactive)
same,inhibition,[7]; [16],-10.3%
same,inhibition,[7]; [17],15.9%
same,inhibition,[8]; [24],91.7%
same,inhibition,[8]; at 0.5 µM,1.55% (inactive)
same,inhibition,[8]; [25],76.1%
same,inhibition,[9]; at 0.5 µM,-0.35% (inactive)
same,inhibition,[9]; [26],0.763%
same,inhibition,[9]; [27],2.83%
O=C(O)c1ccc2c(c1)nc(Nc1cccc(Cl)c1)c1ccncc12,liver cell % of control,[12],84.7% and 84.9% and 89.8%
same,parasite % of control,[12],247% (inactive) and 142% (inactive) and 94.6% (inactive)
CN(C)c1ccccc1CN1CCCN(Cc2ccccc2N(C)C)C1c1ccncc1,outcome,[2],inactive
C=CC[N+]1([C@H]2C[C@H]3[C@@H]4CC[C@H]5C[C@H](O)[C@@H](N6CCOCC6)C[C@]5(C)[C@H]4CC[C@]3(C)[C@H]2OC(C)=O)CCCC1,parasite load remaining,[1],25.4% (inactive)
same,viability,[1],138%
same,z-score,[10],0.25 (inactive)
O=C1NC(=O)/C(=C/c2cccc(C(F)(F)F)c2)S1,parasite load remaining,[1],38.3% (inactive)
same,viability,[1],85%
O=C(Nc1cc(Cl)cc2c1[nH]c1cnccc12)c1cccnc1,parasite load remaining,[1],33.8% (inactive)
same,viability,[1],87.1%
CS(=O)(=O)c1ccc(C(=O)Nc2ccc(Cl)c(-c3ccccn3)c2)c(Cl)c1,z-score,[10],0.355 (inactive)
COc1ccc2c(c1)c(C1=C(c3c[nH]c4ccccc34)C(=O)NC1=O)cn2CCCN(C)C,parasite load remaining,[1],27.6% (inactive)
same,viability,[1],93.9%
CN1CC(=O)NC1=NC(=O)Nc1cccc(Cl)c1,inhibition,[13],-2% (inactive)
same,fluorescence ratio (interference),[14],1 (inactive)
same,outcome,[2],inactive
CCN(CCO)CCCOc1ccc2c(Nc3cc(CC(=O)Nc4cccc(F)c4)[nH]n3)ncnc2c1,parasite % of control,[12],144% (inactive) and 137% (inactive) and 97.1% (inactive)
